Rows were chosen to be rich in hits. Some 4.6% of all compounds tested hit in one or more screens of this group.
TRHR PAM: TRH receptor (human) allosteric enhancement; P34981; enhancement, % at 2 µM; TRHR cells, fluo-8 calcium fluorescence, EC20 TRH enhancement; AID 493056; 360,000 compounds, 0.66% hits; in the data active means enhancement above about 30%
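TRHR-expressing cells loaded with fluo-8 calcium dye were read kinetically (ex 480/em 530) during compound addition, then stimulated with an EC20 of TRH (10 nM final). Enhancement of the Gq-mediated intracellular calcium response was scored.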
TRHR agonist: agonists of human TRH receptor. AID 493084. P34981. activation, % at 2 µM. 360,000 compounds, 0.18% hits. TRHR cells, calcium flux fluo-8, FDSS agonist mode
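Fluo-8-loaded TRHR cells; 10 s baseline, compound added, kinetic Ca2+ fluorescence read 1/s, agonist mode.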
D1 antag: antagonists of human D1 dopamine receptor; HEK293 TREx D1 cells, calcium flux, dopamine EC80; stronger effect = lower value; activity change, negative = inhibition, % at 10 µM; 360,000 compounds, 3.2% hits; AID 504652; in the data active means activity change below about -30%
Target sequence (P21728 whole entry, looked up): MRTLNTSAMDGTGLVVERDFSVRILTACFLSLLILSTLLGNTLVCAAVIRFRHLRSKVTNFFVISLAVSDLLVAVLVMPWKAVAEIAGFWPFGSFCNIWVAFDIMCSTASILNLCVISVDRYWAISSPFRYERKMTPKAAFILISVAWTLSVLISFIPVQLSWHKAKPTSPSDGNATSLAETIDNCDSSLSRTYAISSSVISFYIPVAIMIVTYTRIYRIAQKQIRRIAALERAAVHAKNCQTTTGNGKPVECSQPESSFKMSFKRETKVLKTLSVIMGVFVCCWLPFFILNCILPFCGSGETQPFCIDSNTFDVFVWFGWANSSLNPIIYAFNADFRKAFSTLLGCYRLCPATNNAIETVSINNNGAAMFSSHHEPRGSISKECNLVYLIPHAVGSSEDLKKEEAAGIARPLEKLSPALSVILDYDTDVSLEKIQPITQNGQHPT
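After overnight tetracycline induction at 30 C, force-coupled D1 HEK293 cells took up a no-wash calcium dye at room temperature. Compounds were added and monitored 180 s, and the response to EC80 dopamine was then recorded.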
D1 potentiator: potentiators of human D1 dopamine receptor; P21728; HEK293 TREx D1 cells, calcium flux, dopamine EC20 potentiation; potentiation, % at 10 µM; 360,000 compounds, 0.036% hits; AID 504651; in the data active means potentiation above about 30%
Epigenetic derep: derepresses silenced GFP reporter in murine cells; 280,000 compounds, 0.2% hits; murine LDR cells, GFP reporter derepression, 30 h; Potency, µM (titrated, usually from 53.9 µM), hits mostly activators; AID 1865; active means well fitted activation curve with a large enough effect; inconclusive means small, poorly fitted or top-dose-only effect; further: nearly all actives have a fitted effect of over 60% in size
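Murine LDR cells bearing a silenced CMV-driven GFP reporter were exposed to compound for 30 h at 37 C. After PBS washes, GFP-positive cells (20-120 um objects) counted by laser-scanning microplate cytometry.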
D1 agonist: agonists of human D1 dopamine receptor; 360,000 compounds, 1% hits; HEK293 T-REx D1 cells, calcium flux, agonist mode; activation, % at 2 µM; P21728
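Agonism was scored from calcium flux recorded over 180 s (1 read/s) after pintool compound addition, following a 10-cycle baseline. Cells were inducible force-coupled HEK293 TREx D1, plated overnight at 30 C and loaded with no-wash calcium dye.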
A number is an active result. Unless noted, no stated cut-off is given here; in the data, active means activation above about 30%; inactive means the rest.

For Cc1cc(Cl)c(S(=O)(=O)Nc2ccc3c(c2)OCO3)cc1OCC(N)=O the results were TRHR PAM inactive, TRHR agonist inactive, D1 antag -34, D1 potentiator inactive, Epigenetic derep inactive and D1 agonist inactive.
OC(CNCc1ccc(-c2ccccc2)cc1)c1ccccc1 (centres undefined) was read as TRHR PAM inactive, TRHR agonist inactive, D1 antag inactive, D1 potentiator inactive, Epigenetic derep inactive and D1 agonist 56.3.
For CCNc1ncc2nc(-c3cccc(C#N)c3)c(=O)n(CCC#N)c2n1 the results were Epigenetic derep inactive.
`Cc1ccc(OCC(=O)Nc2cccc(OCc3cc(=O)n4cccc(C)c4n3)c2)cc1C` gave TRHR PAM inactive, TRHR agonist inactive, D1 antag inactive, D1 potentiator inactive, Epigenetic derep inconclusive and D1 agonist inactive.
Screening COC(=O)C(/C=N/OCc1ccc([N+](=O)[O-])cc1)NC(=O)c1ccccc1 (centres undefined) returned TRHR PAM inactive, TRHR agonist inactive, D1 antag inactive, D1 potentiator inactive, Epigenetic derep inactive and D1 agonist 30.
CCCN(Cc1cc2cccc(C)c2[nH]c1=O)C(=O)c1cccc(Cl)c1 was read as TRHR PAM inactive, TRHR agonist inactive, D1 antag inactive, D1 potentiator inactive, Epigenetic derep inactive and D1 agonist inactive.
For CCOC(=O)Cc1csc(NC(=O)Nc2cccc(OC)c2)n1 the results were TRHR PAM inactive, TRHR agonist inactive, D1 antag -33, D1 potentiator inactive, Epigenetic derep inactive and D1 agonist inactive.
Screening O=C(CCc1c[nH]c2ccccc12)N1CCCC1 returned TRHR PAM inactive, TRHR agonist inactive, D1 antag inactive, D1 potentiator inactive and D1 agonist inactive.
For CCOC(=O)c1ccc(NC(=S)NNC(C)(C)C)cc1 the results were TRHR PAM inactive, TRHR agonist inactive, D1 antag -36, D1 potentiator inactive, Epigenetic derep inconclusive and D1 agonist inactive.
`CN(C(=O)COC(=O)c1ccc(-c2ccc(O)cc2)cc1)C1CCS(=O)(=O)C1` (centres undefined) gave TRHR PAM inactive, TRHR agonist inactive, D1 antag -46, D1 potentiator inactive, Epigenetic derep inactive and D1 agonist inactive.
`O=C(CSc1ccc(-c2cccs2)nn1)Nc1cccc(F)c1` gave TRHR PAM inactive, TRHR agonist inactive, D1 antag inactive, D1 potentiator inactive, Epigenetic derep inactive and D1 agonist inactive.
For CC(=O)c1cccc(OCC(O)CNCC2COc3ccccc3O2)c1 (centres undefined) the results were TRHR PAM inactive, TRHR agonist inactive, D1 antag -48, D1 potentiator inactive and D1 agonist 45.
For COc1ccc(-c2ccc(C(=O)O)c(=O)[nH]2)cc1 the results were TRHR PAM inactive, TRHR agonist inactive, D1 antag -30, D1 potentiator inactive, Epigenetic derep inactive and D1 agonist inactive.
`COC(=O)c1ccc(CN(Cc2ccc(OC)c(OC)c2)S(=O)(=O)c2ccc(F)c(C(=O)Nc3cc(C)ccc3C)c2)cc1` gave TRHR PAM inactive, TRHR agonist inactive, D1 antag inactive, D1 potentiator inactive, Epigenetic derep inactive and D1 agonist inactive.
Screening O=C(CCN1C(=O)C2C3CCC(C3)C2C1=O)OCC(=O)c1ccc(Br)cc1 (centres undefined) returned TRHR PAM inactive, TRHR agonist inactive, D1 antag -31, D1 potentiator inactive and D1 agonist inactive.
Screening CNS(=O)(=O)c1ccc(NC(=O)C2c3ccccc3Oc3ccccc32)cc1 returned TRHR PAM inactive, TRHR agonist inactive, D1 antag inactive, D1 potentiator inactive, Epigenetic derep inactive and D1 agonist inactive.
For Cc1ccc(OCCC(=O)Nc2ccc(F)c(Cl)c2)cc1 the results were TRHR PAM inactive, TRHR agonist inactive, D1 antag inactive, D1 potentiator inactive, Epigenetic derep inactive and D1 agonist inactive.
CNS(=O)(=O)c1cn(CC(=O)N2CCN(c3cc(C)ccc3C)CC2)cc1S(=O)(=O)NC was read as TRHR PAM inactive, TRHR agonist inactive, D1 antag inactive, D1 potentiator inactive, Epigenetic derep inactive and D1 agonist inactive.
`CCc1nnc(SC(CC)C(=O)Nc2cccc(OC)c2)c2cc3oc(C)cc3n12` (centres undefined) gave TRHR PAM inactive, TRHR agonist inactive, D1 antag inactive, D1 potentiator inactive, Epigenetic derep inactive and D1 agonist inactive.
CCC(=O)N1CCc2cc(S(=O)(=O)N3CCN(c4ccccc4F)CC3)ccc21 was read as TRHR PAM inactive, TRHR agonist inactive, D1 antag inactive, D1 potentiator inactive, Epigenetic derep inactive and D1 agonist inactive.
Screening Cc1nc(-c2ccccc2)sc1-c1ccc(SCC(=O)Nc2ccccc2)nn1 returned TRHR PAM inactive, TRHR agonist inactive, D1 antag inactive, D1 potentiator inactive, Epigenetic derep inactive and D1 agonist inactive.
COc1cccc(Cn2cccc(NC(=O)NC3CCCCC3)c2=O)c1 was read as TRHR PAM inactive, TRHR agonist inactive, D1 antag -31, D1 potentiator inactive, Epigenetic derep inactive and D1 agonist inactive.
`Cc1nc2c(-c3ccccc3)c(C)nn2c(SCC(N)=O)c1Cc1ccccc1` gave TRHR PAM 34, TRHR agonist inactive, D1 antag inactive, D1 potentiator inactive, Epigenetic derep inactive and D1 agonist inactive.
C=C(C)Cn1c(=O)c2c(nc3n2CCN3c2cc(C)cc(C)c2)n(C)c1=O was read as TRHR PAM inactive, TRHR agonist inactive, D1 antag inactive, D1 potentiator inactive, Epigenetic derep inactive and D1 agonist inactive.
CN1C(=O)C2(c3ccccc31)c1c(oc3ccccc3c1=O)C(=O)N2CCO (centres undefined) was read as TRHR PAM inactive, TRHR agonist inactive, D1 antag inactive, D1 potentiator inactive, Epigenetic derep inactive and D1 agonist inactive.
CCc1cccc(C)c1NC(=O)C1CCN(S(=O)(=O)c2c(C)noc2/C=C/c2c(C)cc(C)cc2C)CC1 was read as TRHR PAM inactive, TRHR agonist inactive, D1 antag inactive, D1 potentiator inactive, Epigenetic derep inactive and D1 agonist inactive.
For CCCOc1cccc(C(=O)Nc2ccc(-c3nc4ccccc4s3)c(Cl)c2)c1 the results were TRHR PAM inactive, TRHR agonist inactive, D1 antag inactive, D1 potentiator inactive, Epigenetic derep inactive and D1 agonist inactive.
Screening COc1ccc(-c2cc(C(=O)Nc3cc(OC)c(OC)c(OC)c3)no2)cc1OC returned TRHR PAM 38.8, TRHR agonist inactive, D1 antag inactive, D1 potentiator inactive, Epigenetic derep inactive and D1 agonist inactive.
`COc1ccc(N=C2NC(=O)C(CO)(CO)S2)cc1` gave TRHR PAM inactive, TRHR agonist inactive, D1 antag -51, D1 potentiator inactive and D1 agonist inactive.
